The structures appear in SMILES notation. Inconclusive results are not listed. Calls of active or inactive are those of the source. Calls come from the whole dose curve; as a rule, active = well fitted curve in the direction sought with a large enough effect; inconclusive = small, poorly fitted or top-dose-only effect, or another doubt; inactive = no such curve, though single readings can be large; an effect the other way counts as inactive or inconclusive.

Our source for the Potency values is PubChem BioAssay (NCATS).

Experiment [1] in a line: Quantitative High-Throughput drug screen in 47 multiple myeloma cell lines against the NCATS MIPE library collection: Karpas620_DSMZ cell viability assay (AID 1918959). Note: nearly all actives have a fitted effect of over 30% in size. Note: potency is the fitted concentration of half-maximal effect. In short, it runs like this:
(§1)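 Steps: seed 500 cells per well; pin-transfer MIPE 4.0 library; incubate 48 h at 37C, 5% CO2, humidified; add CellTiter-Glo, 5 min room temperature; read luminescence.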

A short description of experiment [2]: Quantitative High-Throughput drug screen in 47 multiple myeloma cell lines against the NCATS MIPE library collection: Karpas417_ECACC cell viability assay (AID 1918961). Note: potency is the fitted concentration of half-maximal effect. The conditions noted are these: Karpas417 myeloma viability, CellTiter-Glo ATP luminescence, 48 h; viability (% of DMSO): at 45.8 µM (top of the series). In short, it runs like this: (§2)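 CellTiter-Glo luminescence (ATP) after 48 h compound exposure, 37C/5% CO2; 500 cells/well; MIPE 4.0 approved/investigational drugs pinned in; DMSO = 100%, media only = 0% viability.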
For orientation: In ATP-based viability assays light output follows the ATP content of the culture.

Experiment [3] can be described thus: Quantitative High-Throughput drug screen in 47 multiple myeloma cell lines against the NCATS MIPE library collection: KHM11_PLB cell viability assay (AID 1918962). Note: potency is the fitted concentration of half-maximal effect; nearly all actives have a fitted effect of over 35% in size. In short, it runs like this: as §1
The nature of experiment [4]: Quantitative High-Throughput drug screen in 47 multiple myeloma cell lines against the NCATS MIPE library collection: JIM3_ECACC cell viability assay (AID 1918963; note: nearly all actives have a fitted effect of over 35% in size; note: potency is the fitted concentration of half-maximal effect). In short, it runs like this: as §1
Experiment [5] can be described thus: Quantitative High-Throughput drug screen in 47 multiple myeloma cell lines against the NCATS MIPE library collection: JIM1_ECACC cell viability assay (AID 1918964; note: potency is the fitted concentration of half-maximal effect). The gist of the method: (§3)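 Inhibition of cell viability is measured here. Each line was plated at 500 cells per well, treated with MIPE 4.0 drugs, kept 48 hours at 37C, then assayed for ATP content by CellTiter-Glo luminescence.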

Experiment [6] in a line: Quantitative High-Throughput drug screen in 47 multiple myeloma cell lines against the NCATS MIPE library collection: INA6_PLB cell viability assay (AID 1918965; note: nearly all actives have a fitted effect of over 55% in size; note: potency is the fitted concentration of half-maximal effect). The gist of the method: as §2
Experiment [7] in a line: Quantitative High-Throughput drug screen in 47 multiple myeloma cell lines against the NCATS MIPE library collection: JJN3_DSMZ cell viability assay (AID 1918966; note: nearly all actives have a fitted effect of over 50% in size; note: potency is the fitted concentration of half-maximal effect). In short, it runs like this: as §3
Experiment [8] can be described thus: Quantitative High-Throughput drug screen in 47 multiple myeloma cell lines against the NCATS MIPE library collection: H1112_PLB cell viability assay (AID 1918967; note: nearly all actives have a fitted effect of over 30% in size; note: potency is the fitted concentration of half-maximal effect). The gist of the method: as §3
The nature of experiment [9]: Quantitative High-Throughput drug screen in 47 multiple myeloma cell lines against the NCATS MIPE library collection: Karpas25_ECACC cell viability assay (AID 1918968; note: nearly all actives have a fitted effect of over 35% in size; note: potency is the fitted concentration of half-maximal effect). The gist of the method: as §3
Experiment [10] is described as follows: Quantitative High-Throughput drug screen in 47 multiple myeloma cell lines against the NCATS MIPE library collection: KMS27_JCRB cell viability assay (AID 1918970). Note: nearly all actives have a fitted effect of over 30% in size. Note: potency is the fitted concentration of half-maximal effect. As to conditions: KMS27 myeloma cells, CellTiter-Glo ATP viability, 48 h; viability (% of DMSO): at 45.8 µM (top of the series). In short, it runs like this: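 Viability inhibition screen, 48 h compound exposure, luminescent ATP read-out.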

Experiment [11] can be described thus: Quantitative High-Throughput drug screen in 47 multiple myeloma cell lines against the NCATS MIPE library collection: KMS12BM_JCRB cell viability assay (AID 1918971). Note: nearly all actives have a fitted effect of over 35% in size. Note: potency is the fitted concentration of half-maximal effect. In short, it runs like this: (§4)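 Viability readout: CellTiter-Glo luminescence following 5 min room-temperature incubation with reagent. Prior exposure: 48 h, 37C, humidified 5% CO2, 500 cells per well.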

Experiment [12] is described as follows: Quantitative High-Throughput drug screen in 47 multiple myeloma cell lines against the NCATS MIPE library collection: KMS20_JCRB cell viability assay (AID 1918973). Note: nearly all actives have a fitted effect of over 45% in size. Note: potency is the fitted concentration of half-maximal effect. In short, it runs like this:
as §3

Experiment [13] is described as follows: Quantitative High-Throughput drug screen in 47 multiple myeloma cell lines against the NCATS MIPE library collection: KMS26_JCRB cell viability assay (AID 1918975). Note: nearly all actives have a fitted effect of over 45% in size. Note: potency is the fitted concentration of half-maximal effect. The gist of the method:
as §4

Experiment [14] is described as follows: Quantitative High-Throughput drug screen in 47 multiple myeloma cell lines against the NCATS MIPE library collection: MMM1_PLB cell viability assay (AID 1918976). The gist of the method:
(§5)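 500 cells/well; MIPE 4.0 drugs pin-transferred; 48 h, 37C, 5% CO2. CellTiter-Glo, 5 min RT, luminescence. Controls: DMSO 100%, media 0%.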

Experiment [15] in a line: Quantitative High-Throughput drug screen in 47 multiple myeloma cell lines against the NCATS MIPE library collection: NCIH929_DSMZ cell viability assay (AID 1918978). Note: nearly all actives have a fitted effect of over 35% in size. Note: potency is the fitted concentration of half-maximal effect. In short, it runs like this: as §5
Experiment [16] is described as follows: Quantitative High-Throughput drug screen in 47 multiple myeloma cell lines against the NCATS MIPE library collection: OCIMY1_PLB cell viability assay (AID 1918979). Note: nearly all actives have a fitted effect of over 35% in size. Note: potency is the fitted concentration of half-maximal effect. In short, it runs like this: as §5
The nature of experiment [17]: Quantitative High-Throughput drug screen in 47 multiple myeloma cell lines against the NCATS MIPE library collection: KMM1_JCRB cell viability assay (AID 1918960). Note: nearly all actives have a fitted effect of over 30% in size. The gist of the method:
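Viability screen: myeloma cells (500/well) incubated 48 h at 37 °C, humidified 5% CO2, with pinned library compounds; CellTiter-Glo added, luminescence read; DMSO wells set 100%, medium-only wells 0%.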

Experiment [18] in a line: Quantitative High-Throughput drug screen in 47 multiple myeloma cell lines against the NCATS MIPE library collection: KMS12PE_JCRB cell viability assay (AID 1918972). Note: nearly all actives have a fitted effect of over 30% in size. Note: potency is the fitted concentration of half-maximal effect. In short, it runs like this: as §2
The nature of experiment [19]: Quantitative High-Throughput drug screen in 47 multiple myeloma cell lines against the NCATS MIPE library collection: MOLP8_DSMZ cell viability assay (AID 1918977). Note: nearly all actives have a fitted effect of over 45% in size. Note: potency is the fitted concentration of half-maximal effect. The gist of the method:
as §5

In the case of `CCS(=O)(=O)Nc1ccc2[nH]c(O)c(C(=Nc3ccc(CN4CCCCC4)cc3)c3ccccc3)c2c1`, the Potency in experiment [1] was 1.48 µM (active); in experiment [2] it was 0.105 µM (active); in [3], 0.418 µM (active); in experiment [4], 0.209 µM (active); in experiment [5], 0.059 µM (active); in experiment [6], 0.469 µM (active). Moreover, the Potency in [7] was 0.743 µM (active); in experiment [8], 4.69 µM (active); in experiment [9] it was 0.235 µM (active); in experiment [10], 0.132 µM (active); in experiment [11], 13.2 µM (active); in experiment [12], 0.296 µM (active). The Potency was 0.469 µM (active) in [13], 0.209 µM (active) in experiment [14], 0.105 µM (active) in experiment [15] and 5.9 µM (active) in experiment [16].

As to `Nc1nc(=O)n([C@H]2CSC(CO)O2)cc1F` (stereo partly drawn), the Potency entry in experiment [1], in experiment [17], in [4], in experiment [10], in [12] and in [15] was “inactive” each time.

As to `CCN(CC)CCCCNc1ncc2c(n1)N(C)C(=O)N(c1c(Cl)c(OC)cc(OC)c1Cl)C2`, the Potency result in experiment [1], in experiment [17], in experiment [5] and in experiment [15] was “inactive” each time. In addition, the Potency in experiment [6] was 11.8 µM (active); in experiment [8], 16.6 µM (active); in [9] it was 16.6 µM (active); in [14] it was 9.35 µM (active).

As for `NC(=O)N1CCC(CC(=O)N2CCC([C@H]3c4ncc(Br)cc4CCc4cc(Cl)cc(Br)c43)CC2)CC1`, the Potency in experiment [1] is 14.8 µM (active); in experiment [2], 10.5 µM (active); in experiment [3], 0.0372 µM (active); in experiment [4] it was 18.7 µM (active); in [5], 5.9 µM (active); in experiment [6], 7.43 µM (active). Also, the Potency in experiment [7] was 16.6 µM (active); in experiment [8], 10.5 µM (active); in experiment [9], 14.8 µM (active); in experiment [11] it was 18.7 µM (active); in experiment [18] it was 11.8 µM (active); in experiment [13], 20.9 µM (active). Also, the Potency in [14] was 16.6 µM (active); in [16], 20.9 µM (active).

Consider `COc1ccc([C@@H]2CNC(=O)C2)cc1OC1CCCC1`, for which the Potency result in experiment [1], in experiment [2], in experiment [7], in experiment [11] and in experiment [16] was “inactive” throughout. Moreover, the Potency was 10.5 µM (active) in [3]; 9.35 µM (active) in experiment [6]; 2.96 µM (active) in experiment [8]; 3.32 µM (active) in [9]; 26.4 µM (active) in experiment [10]; 3.72 µM (active) in [12]. In addition, the Potency in [15] was 4.18 µM (active).

Take `C=CCNc1c(O)cc2c(O)c1C[C@@H](C)C[C@H](OC)[C@@H](O)[C@@H](C)C=C(C)[C@H](OC(N)=O)[C@@H](OC)C=CC=C(C)C(=O)N2`: the Potency in experiment [1] is 1.18 µM (active); in experiment [2], 0.0743 µM (active); in experiment [3] it was 0.264 µM (active); in experiment [4], 0.59 µM (active); in experiment [5], 0.209 µM (active); in experiment [6], 0.187 µM (active). Moreover, the Potency in experiment [7] was 0.296 µM (active); in experiment [8], 1.05 µM (active); in experiment [9], 0.469 µM (active); in experiment [10], 0.148 µM (active); in experiment [11], 0.332 µM (active); in experiment [12], 0.372 µM (active). For the same molecule, the Potency in [13] was 1.32 µM (active); in [14] it was 8.33 µM (active); in experiment [19], 0.332 µM (active); in experiment [15], 0.418 µM (active); in experiment [16], 1.48 µM (active).

For the molecule `C=C1C[C@@]2(O)O[C@@]3(C[C@H]2C(C)C)[C@H](C)CC[C@H]13`, the Potency result in experiment [1], in [4], in [6], in [8], in experiment [10] and in experiment [11] was “inactive” in each case. For the same molecule, the Potency result in experiment [12], in experiment [19], in experiment [15] and in [16] was “inactive” throughout.

Consider `CC(C)(C)c1nc2c3cc[nH]c(=O)c3c3cc(F)ccc3c2[nH]1`, for which the Potency entry in [1], in experiment [5] and in experiment [18] was “inactive” throughout. Also, the Potency in experiment [3] was 1.48 µM (active); in [4] it was 1.87 µM (active); in experiment [6], 0.418 µM (active); in [7] it was 0.662 µM (active); in [8], 1.18 µM (active); in [12], 1.32 µM (active). The Potency was 0.0118 µM (active) in [13] and 0.662 µM (active) in experiment [14].

Consider `OCCN1C[C@H](O)[C@@H](O)[C@H](O)[C@@H]1CO`, for which the Potency entry in [1], in experiment [4], in [8], in experiment [9], in experiment [10] and in [11] was “inactive” in each case. Besides, the Potency entry in experiment [18], in experiment [13] and in experiment [15] was “inactive” in each case.

With `C[C@]12CC[C@@H]3c4ccc(O)cc4CC[C@H]3[C@H]1CC[C@H]2O`, the Potency in [1] was 4.18 µM (active); in [3], 4.69 µM (active); in [4] it was 14.8 µM (active); in [5] it was 5.9 µM (active); in [6] it was 8.33 µM (active); in experiment [8] it was 8.33 µM (active). Moreover, the Potency is 33.2 µM (active) in experiment [11], 18.7 µM (active) in [12] and 5.9 µM (active) in experiment [13].

For `CC(N[C@H]1CCCC[C@H]1NC(=O)c1ccc(Cl)cc1)c1cccc2ccccc12` (stereo partly drawn), the Potency in [1] was 0.132 µM (active); in experiment [2], 0.0469 µM (active); in experiment [8], 20.9 µM (active); in experiment [9], 14.8 µM (active); in [10] it was 0.118 µM (active). Besides, the Potency entry in [13], in experiment [19] and in experiment [16] was “inactive” in each case.

In the case of `CC(C)[C@H](CO)Nc1nc(Nc2cccc(Cl)c2)c2ncn(C(C)C)c2n1`, the Potency result in experiment [1] is “inactive”. The Potency is 18.7 µM (active) in experiment [4]; 18.7 µM (active) in experiment [6]; 26.4 µM (active) in experiment [8]; 26.4 µM (active) in experiment [9]; 20.9 µM (active) in experiment [11]; 20.9 µM (active) in [12]. For the same molecule, the Potency is 23.5 µM (active) in experiment [13]; 26.4 µM (active) in experiment [14]; 18.7 µM (active) in experiment [19]; 18.7 µM (active) in experiment [15]; 23.5 µM (active) in experiment [16].

Turning to `CN(C)c1ccc2cc(C(=O)N[C@@H](CCCN=C(N)CCl)C(=O)NCc3ccccc3)ccc2c1`, the Potency was 5.9 µM (active) in experiment [1]; 16.6 µM (active) in experiment [3]; 11.8 µM (active) in experiment [4]; 3.72 µM (active) in experiment [5]; 9.35 µM (active) in experiment [6]; 1.05 µM (active) in experiment [7]. For the same molecule, the Potency is 20.9 µM (active) in [8]; 13.2 µM (active) in [9]; 1.48 µM (active) in [10]; 11.8 µM (active) in experiment [11]; 7.43 µM (active) in [18]; 8.33 µM (active) in [12]. Besides, the Potency in experiment [13] is 6.62 µM (active); in experiment [14], 18.7 µM (active); in [19], 9.35 µM (active); in experiment [15], 16.6 µM (active).
